According to PubChem BioAssay AID1159580 (chemical genetic matrix, 2015):
In all, about 5,500 compounds went through this assay and about 2,000 (36%) were called active. Roughly 18% stayed inconclusive and do not appear here. Cut-off read from the data, not from the text of the source: active = normalized growth mostly below about 0.91 (no sharp cut-off); inconclusive = no clear call, values can overlap the other calls; inactive = mostly above about 0.92. This is one part of the list.

Experiment: chemical genetic growth profiling, strain panel (AID 1159580);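 note: tested at 20 µM; growth read once vehicle control cultures reached saturation at 30 °C; 1 = growth at the plate median or of vehicle wells; lower values mean less growth of the strain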
Conditions: growth OD
[1] = S. cerevisiae deletion strains, locus YDR150W, strain NUM1, stronger effect = lower value
[2] = S. cerevisiae deletion strains, locus YMR263W, strain SAP30, stronger effect = lower value
[3] = S. cerevisiae deletion strains, locus YPL055C, strain LGE1, stronger effect = lower value
[4] = S. cerevisiae deletion strains, locus YPL241C, strain CIN2, stronger effect = lower value

Measured: normalized growth

COc1ccccc1NC(=O)NCCSCc1ccccc1Cl
inactive: S. cerevisiae deletion strains, locus YAL013W, strain DEP1, stronger effect = lower value 0.979 | S. cerevisiae deletion strains, locus YBR229C, strain ROT2, stronger effect = lower value 0.981 | S. cerevisiae deletion strains, locus YDL101C, strain DUN1, stronger effect = lower value 1.03 | S. cerevisiae deletion strains, locus YDL134C, strain PPH21, stronger effect = lower value 0.978 | [1] 0.968 | S. cerevisiae deletion strains, locus YEL061C, strain CIN8, stronger effect = lower value 0.983 | S. cerevisiae deletion strains, locus YGR078C, strain PAC10, stronger effect = lower value 0.993 | S. cerevisiae deletion strains, locus YGR229C, strain SMI1, stronger effect = lower value 0.984 | S. cerevisiae deletion strains, locus YHR030C, strain SLT2, stronger effect = lower value 0.877 | S. cerevisiae deletion strains, locus YHR087W, strain rtc3, stronger effect = lower value 0.976 | S. cerevisiae deletion strains, locus YJL187C, strain SWE1, stronger effect = lower value 1.01 | S. cerevisiae deletion strains, locus YJR043C, strain POL32, stronger effect = lower value 1.01 | S. cerevisiae deletion strains, locus YJR075W, strain HOC1, stronger effect = lower value 1.01 | S. cerevisiae deletion strains, locus YLR039C, strain RIC1, stronger effect = lower value 0.887 | S. cerevisiae deletion strains, locus YLR058C, strain SHM2 (second series), stronger effect = lower value 1 | S. cerevisiae deletion strains, locus YLR085C, strain ARP6, stronger effect = lower value 1.07 | S. cerevisiae deletion strains, locus YLR262C, strain YPT6, stronger effect = lower value 0.931 | S. cerevisiae deletion strains, locus YML094W, strain GIM5, stronger effect = lower value 0.963 | S. cerevisiae deletion strains, locus YMR219W, strain ESC1, stronger effect = lower value 0.988 | [2] 1.01 | S. cerevisiae deletion strains, locus YNL153C, strain GIM3, stronger effect = lower value 1.01 | S. cerevisiae deletion strains, locus YNL298W, strain CLA4 (second series), stronger effect = lower value 0.974 | S. cerevisiae deletion strains, locus YNL322C, strain KRE1, stronger effect = lower value 0.985 | S. cerevisiae deletion strains, locus YNR030W, strain Alg12, stronger effect = lower value 0.971 | S. cerevisiae deletion strains, locus YOL006C, strain TOP1, stronger effect = lower value 0.954 | [3] 0.927 | [4] 1.04 | S. cerevisiae deletion strains, locus YPR135W, strain CTF4, stronger effect = lower value 0.88 | S. cerevisiae strains, strain wild type, stronger effect = lower value 0.978

CN1CC(C(=O)NC2(C)OC3(O)C4CCCN4C(=O)C(Cc4ccccc4)N3C2=O)CC2c3cccc4[nH]cc(c34)CC21 (stereo not drawn)
inactive: S. cerevisiae deletion strains, locus YAL040C, strain CLN3, stronger effect = lower value 0.995 | S. cerevisiae deletion strains, locus YCL061C, strain MRC1 (second series), stronger effect = lower value 0.992 | [1] 0.99 | S. cerevisiae deletion strains, locus YDR363W, strain ESC2, stronger effect = lower value 0.974 | S. cerevisiae deletion strains, locus YER002W, strain NOP16, stronger effect = lower value 0.988 | [2] 0.987 | S. cerevisiae deletion strains, locus YMR307W, strain GAS1, stronger effect = lower value 0.965 | S. cerevisiae deletion strains, locus YNL128W, strain TEP1, stronger effect = lower value 0.994 | S. cerevisiae deletion strains, locus YNL175C, strain NOP13, stronger effect = lower value 1.01 | S. cerevisiae deletion strains, locus YNL197C, strain WHI3, stronger effect = lower value 0.985 | S. cerevisiae deletion strains, locus YNL224C, strain SQS1, stronger effect = lower value 1 | S. cerevisiae deletion strains, locus YOR083W, strain WHI5 (second series), stronger effect = lower value 0.98 | [3] 0.905 | [4] 0.995
